PubChem BioAssay AID1159580 (chemical genetic matrix, 2015)
Hit rate of the full screen: of about 5,500 compounds, about 2,000 (36%) were called active. About 18% were inconclusive and are not listed. No stated cut-off is given here; in the data, active means normalized growth mostly below about 0.91 (no sharp cut-off); inconclusive means no clear call, values can overlap the other calls; inactive means mostly above about 0.92. This is one part of the list.

Experiment: chemical genetic growth profiling, strain panel (AID 1159580);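 further: tested at 20 µM; growth read once vehicle control cultures reached saturation at 30 °C; 1 = growth at the plate median or of vehicle wells; lower values mean less growth of the strain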
Conditions: growth OD
[1] = S. cerevisiae deletion strains, locus YDL101C, strain DUN1, hits give low values
[2] = S. cerevisiae deletion strains, locus YHR030C, strain SLT2, hits give low values
[3] = S. cerevisiae deletion strains, locus YMR263W, strain SAP30, hits give low values
[4] = S. cerevisiae deletion strains, locus YPL055C, strain LGE1, hits give low values
[5] = S. cerevisiae deletion strains, locus YAR019C, strain CDC15, hits give low values
[6] = S. cerevisiae deletion strains, locus YBL105C, strain PKC1, hits give low values
[7] = S. cerevisiae deletion strains, locus YBR135W, strain CKS1, hits give low values
[8] = S. cerevisiae deletion strains, locus YBR136W, strain MEC1, hits give low values
[9] = S. cerevisiae deletion strains, locus YBR160W, strain CDC28, hits give low values
[10] = S. cerevisiae deletion strains, locus YDL017W, strain CDC7, hits give low values
[11] = S. cerevisiae deletion strains, locus YDL108W, strain KIN28, hits give low values
[12] = S. cerevisiae deletion strains, locus YDL132W, strain cdc53, hits give low values
[13] = S. cerevisiae deletion strains, locus YDL214C, strain PRR2, hits give low values
[14] = S. cerevisiae deletion strains, locus YDR052C, strain DBF4, hits give low values
[15] = S. cerevisiae deletion strains, locus YDR226W, strain ADK1, hits give low values
[16] = S. cerevisiae deletion strains, locus YDR477W, strain SNF1, hits give low values
[17] = S. cerevisiae deletion strains, locus YER123W, strain YCK3, hits give low values
[18] = S. cerevisiae deletion strains, locus YER133W, strain GLC7, hits give low values
[19] = S. cerevisiae deletion strains, locus YFL009W, strain cdc4, hits give low values
[20] = S. cerevisiae deletion strains, locus YFL029C, strain CAK1, hits give low values
[21] = S. cerevisiae deletion strains, locus YFR003C, strain YPI1, hits give low values
[22] = S. cerevisiae deletion strains, locus YFR019W, strain FAB1, hits give low values
[23] = S. cerevisiae deletion strains, locus YFR028C, strain CDC14, hits give low values
[24] = S. cerevisiae deletion strains, locus YGR040W, strain KSS1, hits give low values
[25] = S. cerevisiae deletion strains, locus YGR052W, strain FMP48, hits give low values
[26] = S. cerevisiae deletion strains, locus YGR092W, strain DBF2, hits give low values
[27] = S. cerevisiae deletion strains, locus YHR079C, strain IRE1, hits give low values
[28] = S. cerevisiae deletion strains, locus YHR082C, strain KSP1, hits give low values
[29] = S. cerevisiae deletion strains, locus YHR205W, strain SCH9, hits give low values
[30] = S. cerevisiae deletion strains, locus YJL095W, strain BCK1, hits give low values
[31] = S. cerevisiae deletion strains, locus YJL128C, strain PBS2, hits give low values
[32] = S. cerevisiae deletion strains, locus YJL157C, strain FAR1, hits give low values
[33] = S. cerevisiae deletion strains, locus YJR016C, strain ILV3, hits give low values
[34] = S. cerevisiae deletion strains, locus YJR066W, strain TOR1 (second series), hits give low values
[35] = S. cerevisiae deletion strains, locus YJR066W, strain TOR1, hits give low values
[36] = S. cerevisiae deletion strains, locus YKL048C, strain ELM1, hits give low values
[37] = S. cerevisiae deletion strains, locus YKL067W, strain YNK1, hits give low values
[38] = S. cerevisiae deletion strains, locus YKL101W, strain HSL1, hits give low values
[39] = S. cerevisiae deletion strains, locus YKL193C, strain SDS22, hits give low values
[40] = S. cerevisiae deletion strains, locus YKL203C, strain TOR2, hits give low values
[41] = S. cerevisiae deletion strains, locus YLR113W, strain HOG1, hits give low values
[42] = S. cerevisiae deletion strains, locus YLR133W, strain CKI1, hits give low values
[43] = S. cerevisiae deletion strains, locus YLR403W, strain SFP1, hits give low values
[44] = S. cerevisiae deletion strains, locus YML070W, strain DAK1, hits give low values
[45] = S. cerevisiae deletion strains, locus YMR205C, strain PFK2 (second series), hits give low values
[46] = S. cerevisiae deletion strains, locus YNL006W, strain LST8, hits give low values
[47] = S. cerevisiae deletion strains, locus YNL020C, strain ARK1, hits give low values
[48] = S. cerevisiae deletion strains, locus YNL161W, strain CBK1, hits give low values
[49] = S. cerevisiae deletion strains, locus YNL183C, strain NPR1, hits give low values
[50] = S. cerevisiae deletion strains, locus YNL207W, strain RIO2, hits give low values
[51] = S. cerevisiae deletion strains, locus YNL222W, strain SSU72, hits give low values
[52] = S. cerevisiae deletion strains, locus YNL307C, strain MCK1 (second series), hits give low values
[53] = S. cerevisiae deletion strains, locus YOL136C, strain PFK27, hits give low values
[54] = S. cerevisiae deletion strains, locus YOR061W, strain CKA2, hits give low values
[55] = S. cerevisiae deletion strains, locus YOR119C, strain RIO1, hits give low values
[56] = S. cerevisiae deletion strains, locus YOR231W, strain MKK1, hits give low values
[57] = S. cerevisiae deletion strains, locus YOR329C, strain SCD5, hits give low values
[58] = S. cerevisiae deletion strains, locus YPL031C, strain PHO85, hits give low values
[59] = S. cerevisiae deletion strains, locus YPL153C, strain RAD53, hits give low values
[60] = S. cerevisiae deletion strains, locus YPL204W, strain HRR25, hits give low values
[61] = S. cerevisiae deletion strains, locus YPL209C, strain IPL1, hits give low values
[62] = S. cerevisiae deletion strains, locus YPL256C, strain CLN2, hits give low values
[63] = S. cerevisiae deletion strains, locus YPR025C, strain CCL1, hits give low values
[64] = S. cerevisiae deletion strains, locus YPR106W, strain ISR1, hits give low values
[65] = S. cerevisiae deletion strains, locus YPR111W, strain DBF20, hits give low values
[66] = S. cerevisiae deletion strains, strain NNK1, hits give low values
[67] = S. cerevisiae deletion strains, strain TSCII, hits give low values

Measured: normalized growth

CC(C)(C)S(=O)(=O)/C(C#N)=C/N1CCCCC1
inactive: S. cerevisiae deletion strains, locus YBR229C, strain ROT2, hits give low values 1.02 | [1] 0.989 | S. cerevisiae deletion strains, locus YDR150W, strain NUM1, hits give low values 0.995 | S. cerevisiae deletion strains, locus YEL061C, strain CIN8, hits give low values 1.05 | S. cerevisiae deletion strains, locus YGR078C, strain PAC10, hits give low values 0.993 | [2] 1.02 | S. cerevisiae deletion strains, locus YHR087W, strain rtc3, hits give low values 0.992 | S. cerevisiae deletion strains, locus YJL187C, strain SWE1, hits give low values 0.986 | S. cerevisiae deletion strains, locus YJR043C, strain POL32, hits give low values 0.983 | S. cerevisiae deletion strains, locus YJR075W, strain HOC1, hits give low values 1.02 | S. cerevisiae deletion strains, locus YLR039C, strain RIC1, hits give low values 1.02 | S. cerevisiae deletion strains, locus YLR058C, strain SHM2 (second series), hits give low values 1.01 | S. cerevisiae deletion strains, locus YLR085C, strain ARP6, hits give low values 1.04 | S. cerevisiae deletion strains, locus YLR262C, strain YPT6, hits give low values 1.03 | S. cerevisiae deletion strains, locus YML094W, strain GIM5, hits give low values 1.02 | S. cerevisiae deletion strains, locus YMR219W, strain ESC1, hits give low values 1.02 | [3] 1 | S. cerevisiae deletion strains, locus YNL128W, strain TEP1, hits give low values 1 | S. cerevisiae deletion strains, locus YNL153C, strain GIM3, hits give low values 1 | S. cerevisiae deletion strains, locus YNL298W, strain CLA4 (second series), hits give low values 1.02 | S. cerevisiae deletion strains, locus YNL322C, strain KRE1, hits give low values 1.02 | S. cerevisiae deletion strains, locus YNR030W, strain Alg12, hits give low values 1.02 | [4] 0.963 | S. cerevisiae deletion strains, locus YPL241C, strain CIN2, hits give low values 1.02 | S. cerevisiae deletion strains, locus YPR135W, strain CTF4, hits give low values 0.988 | S. cerevisiae strains, strain wild type, hits give low values 1.01

FC(F)(F)c1cccc(-n2c(CSCc3cccc4ccccc34)n[nH]c2=S)c1
inactive: [5] 0.986 | [6] 1 | [7] 0.996 | [8] 1 | [9] 0.986 | [10] 0.993 | S. cerevisiae deletion strains, locus YDL028C, strain MPS1, hits give low values 0.985 | [1] 0.989 | [11] 0.998 | [12] 0.988 | [13] 0.993 | [14] 1 | S. cerevisiae deletion strains, locus YDR054C, strain cdc34, hits give low values 0.992 | [15] 0.986 | [16] 0.976 | [17] 0.958 | [18] 0.969 | [19] 0.978 | [20] 0.993 | [21] 1 | [22] 1.01 | [23] 0.994 | [24] 0.991 | [25] 1.08 | [26] 0.952 | [2] 1.12 | [27] 1.1 | [28] 1.09 | [29] 1.01 | S. cerevisiae deletion strains, locus YIL147C, strain SLN1, hits give low values 0.999 | [30] 1.06 | [31] 0.979 | [32] 0.966 | [33] 0.993 | [34] 0.936 | [35] 1.09 | [36] 1 | [37] 0.989 | [38] 0.986 | [39] 0.99 | [40] 1.06 | [41] 1.07 | [42] 1 | [43] 0.973 | [44] 0.993 | S. cerevisiae deletion strains, locus YMR001C, strain CDC5, hits give low values 0.992 | [45] 1 | S. cerevisiae deletion strains, locus YMR277W, strain FCP1, hits give low values 0.976 | [46] 0.984 | [47] 1 | [48] 0.998 | [49] 1.13 | [50] 0.989 | [51] 0.997 | [52] 1 | S. cerevisiae deletion strains, locus YOL078W, strain AVO1, hits give low values 0.99 | [53] 0.991 | [54] 0.977 | [55] 1.02 | [56] 1.09 | [57] 0.993 | [58] 0.977 | [59] 0.962 | [60] 0.967 | [61] 0.99 | [62] 1.1 | [63] 0.992 | [64] 0.981 | [65] 0.993 | [66] 1.01 | [67] 0.995

O=c1c2ccccc2[nH]c(=S)n1-c1cccc(C(F)(F)F)c1
inactive: [5] 0.927 | [9] 0.923 | [1] 0.954 | [12] 0.944 | [13] 0.908 | [15] 0.956 | [17] 0.899 | [19] 0.95 | [21] 0.917 | [22] 0.97 | [23] 0.949 | [25] 0.914 | [26] 0.874 | [27] 0.837 | [28] 0.832 | [29] 0.748 | [31] 0.957 | [32] 0.925 | [34] 0.892 | [35] 0.799 | [36] 0.862 | [37] 0.927 | [38] 0.865 | [39] 0.917 | [41] 0.912 | [42] 0.895 | [44] 0.926 | [45] 0.894 | [46] 0.965 | [47] 0.886 | [48] 0.929 | [49] 0.852 | [50] 0.943 | [51] 0.944 | [52] 0.884 | [53] 0.93 | [54] 0.833 | [56] 0.872 | [57] 0.948 | [60] 0.719 | [61] 0.95 | [63] 0.946 | [64] 0.948 | [65] 0.962 | [66] 0.961 | [67] 0.889
active: [6] 0.811 | [7] 0.792 | [8] 0.774 | [10] 0.846 | [11] 0.565 | [14] 0.885 | [16] 0.427 | [18] 0.343 | [20] 0.633 | [24] 0.513 | [2] 0.334 | [30] 0.182 | [33] 0.717 | [40] 0.352 | [43] 0.459 | [55] 0.347 | [58] 0.589 | [59] 0.646 | [62] 0.824

Cc1c(CC(C)(C)C(=O)O)n(Cc2ccc(Cl)cc2)c2ccc(F)cc12
inactive: S. cerevisiae deletion strains, locus YAL040C, strain CLN3, hits give low values 0.974 | S. cerevisiae deletion strains, locus YCL061C, strain MRC1 (second series), hits give low values 0.985 | S. cerevisiae deletion strains, locus YDR363W, strain ESC2, hits give low values 0.986 | S. cerevisiae deletion strains, locus YER002W, strain NOP16, hits give low values 0.978 | [3] 0.971 | S. cerevisiae deletion strains, locus YNL175C, strain NOP13, hits give low values 0.985 | S. cerevisiae deletion strains, locus YNL197C, strain WHI3, hits give low values 0.974 | S. cerevisiae deletion strains, locus YNL224C, strain SQS1, hits give low values 0.978 | S. cerevisiae deletion strains, locus YOR083W, strain WHI5 (second series), hits give low values 0.986 | [4] 0.923
